Screening data: PubChem BioAssay, several laboratories
esBAF inh: inhibitors of esBAF chromatin remodeling in mouse ES cells; Bmi1-luciferase knock-in reporter, 24 h; 100% = twice the neutral-well signal; reporter increase, % at 12.5 µM; actives 2% (n = 350,000); AID 602393; in the data active = activation above about 40%; inconclusive = no clear call, values can overlap the other calls;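 also: a rise in the Bmi1 reporter signal indicates esBAF inhibition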
GAA850 FXN act: frataxin GAA850 promoter activation. actives 0.56% (n = 360,000). activation, % at 6 µM. HEK293 lucGAA850 FXN promoter luciferase reporter, 24 h; percent of 10 µM SAHA response;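 active = activation above the average of all compounds screened plus 3 SD, cutoff fixed separately per campaign, cut at about 7.5% in these data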
C2C12 statin: suppression of simvastatin myotoxicity; C2C12 myotubes + simvastatin, ATP luminescence, 48 h; scaled: DMSO 0, geranylgeraniol control 100; rescue of ATP level, % at 7.49 µM; actives 0.78% (n = 330,000); AID 602340;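 active = mean ATP rescue above about 67%, or every replicate alone reaching that limit, limit read from the data, passing the limit was not always enough; inconclusive = no clear call, values can overlap the other calls; inactive = mean under the limit and some replicate under it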;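 also: myotubes were challenged with 10 µM simvastatin during compound exposure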
Wnt act: Wnt/beta-catenin pathway activation. Wnt/beta-catenin reporter cell assay, activator, plate reader. activation, % at 9.35 µM. actives 1.2% (n = 300,000). AID 743398; in the data active = activation above about 30%, passing the limit was not always enough; inconclusive = no clear call, values can overlap the other calls
MITF act: increases MITF-driven TRPM1 promoter luciferase signal. SK-MEL-5 TRPM1-promoter luciferase, 24 h; % of positive control, neutral wells = 0. activation, % at 12.5 µM. actives 0.75% (n = 300,000). AID 588334;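 active = mean activation of at least 80% with every replicate also reaching 80%; inconclusive = mean reaches 80% but some replicate falls short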
Of the large screens only hits and unclear results are named; the others gave an inactive call. An excerpt weighted towards active compounds, which were near 3.3% of everything screened.

O=C(Cc1ccncc1)NCC[C@@H]1CC[C@@H](NC(=O)C2CC2)[C@@H](CO)O1	none (no result: GAA850 FXN act, Wnt act, MITF act)
O=[N+]([O-])c1ccc(N/N=C/c2cccc(O)c2)cc1	none
Cc1cccc(N2CCN(c3cccc(C)c3)C2c2cccnc2)c1	Wnt act 37.4 (no result: MITF act)
CCOC(=O)c1nn(-c2ccc3ccccc3c2)cc1O	esBAF inh 51, Wnt act inconclusive, MITF act 133
CN(C)c1cccc(C(=O)NNC(=O)CN2C(=O)C3CC=CCC3C2=O)c1 (configuration not stated)	esBAF inh 42
CCOc1c(S(=O)(=O)N2CCCC2)ccc(Cl)c1Cl	C2C12 statin 122
COc1ccc2c(c1OC)C(=O)N(c1ccc(C)cc1)C2	Wnt act 44.3 (no result: MITF act)
COc1ccc(OC)c2sc(N3CCc4ccccc4C3)nc12	none (no result: esBAF inh, C2C12 statin)
c1ccc(OCc2nc3ccccc3s2)cc1	none (no result: C2C12 statin, Wnt act, MITF act)
COc1cc(/C=C2\C(=O)N(CCC#N)N=C2C)ccc1OCC(=O)Nc1ccccc1	Wnt act 65.3 (no result: esBAF inh, C2C12 statin)
O=C(c1ccccc1)c1nc[nH]c1C(=O)Nc1ccccn1	C2C12 statin 120 (no result: Wnt act)
CCC(=O)N1C[C@@H](C)[C@@H](OC)CN(C)C(=O)c2cc(NC(=O)c3cc(C)on3)ccc2OC[C@@H]1C	none (no result: GAA850 FXN act, Wnt act, MITF act)
O=C(NC1CCCc2ccccc21)c1ccc2c(c1)OCO2 (configuration not stated)	none
COCC(=O)Nc1ccc2c(c1)OC[C@H](C)N(CCC(F)(F)F)C[C@H](C)[C@@H](OC)CN(C)C2=O	none (no result: GAA850 FXN act, Wnt act, MITF act)
c1ccc2nc(-c3nccs3)ccc2c1	MITF act 91 (no result: esBAF inh, C2C12 statin)
C=CCn1c(N)c(C(=O)Nc2ccc(C)cc2)sc1=S	esBAF inh 51.2 (no result: Wnt act)
Cc1ccc(NC(=S)N2CCN(C(=O)C3CCCO3)CC2)c(C)c1 (configuration not stated)	C2C12 statin 100
C[C@H]1CCCCO[C@H](CN(C)C(=O)Nc2ccccc2)[C@@H](C)CN([C@@H](C)CO)C(=O)c2cc(NS(=O)(=O)c3cccs3)ccc2O1	none (no result: GAA850 FXN act, C2C12 statin, Wnt act, MITF act)
CCOC(=O)CC1=NN(c2ccccc2)C(=O)C1	none (no result: esBAF inh, C2C12 statin)
CN(C)C(=O)C[C@H]1CC[C@@H](NC(=O)NC2CCCC2)[C@@H](CO)O1	none (no result: GAA850 FXN act, Wnt act, MITF act)
Cn1c(-c2ccc(F)cc2)cnc1SCC(=O)N1CCCc2ccccc21	none
O=C(NC(=S)Nc1cccc(O)c1)C1CCCCC1	esBAF inh 42
Cc1sc2nc(-c3cccnc3)nc(Cl)c2c1-c1ccccc1	esBAF inh 57.6
COc1ccc(-c2nc(-c3ccncc3)no2)cc1OC	esBAF inh 63 (no result: Wnt act, MITF act)
COc1cccc(C=NNC(=S)NC2CC3CCC2C3)c1O (configuration not stated)	Wnt act 37.2 (no result: esBAF inh, GAA850 FXN act, C2C12 statin, MITF act)
O=C(C[C@@H]1C[C@@H]2c3cc(NC(=O)Nc4ccc(C(F)(F)F)cc4)ccc3O[C@@H]2[C@H](CO)O1)NC1CCCCC1	none (no result: GAA850 FXN act, Wnt act, MITF act)
C[C@@H]1CN([C@@H](C)CO)C(=O)c2cccc(NC(=O)Nc3ccc4c(c3)OCO4)c2O[C@H]1CN(C)Cc1ccc(Cl)c(Cl)c1	esBAF inh 55 (no result: GAA850 FXN act, Wnt act, MITF act)
Cc1cccc(NCCNc2cccc(C)c2)c1	C2C12 statin 113.2
CCc1ccc(NC(=O)c2sc3nc4n(c(=O)c3c2C)CCC4)cc1	esBAF inh 43.6
COc1ccc(C(=O)Nc2ccccc2C(=O)Nc2cc(C)ccn2)cc1	none (no result: MITF act)
Cc1ccc(SCCSc2nc(C)cc(=O)[nH]2)cc1	Wnt act 33.9
CC(=O)N1CCN(c2nc3ccc(Br)cc3s2)CC1	esBAF inh 54.2
COc1ccccc1NC(=O)CCC(=O)Nc1nnc(C2CCCCC2)s1	Wnt act 34
CCOC(=O)c1c(C)oc2c1c(C(c1cccnc1)N1CCCCC1)c(O)c1ccccc12 (configuration not stated)	none (no result: esBAF inh, C2C12 statin, Wnt act)
COC(=O)C(Cc1ccc(OC(=O)c2ccccc2C)cc1)N1Cc2ccccc2C1=O (configuration not stated)	none (no result: esBAF inh, C2C12 statin, Wnt act)
COc1cc(Cl)ccc1OCc1cc(C(=O)N2C[C@@H]3CCC[C@H]2C3)no1	esBAF inh 92.1, Wnt act 38.3
COc1ccc(-c2ccc(-c3noc(C)n3)c(OC)n2)cc1	esBAF inh inconclusive, MITF act 90.9 (no result: Wnt act)
Clc1ccc(-n2ncc3c(NCc4ccco4)ncnc32)cc1	esBAF inh 52, Wnt act 60 (no result: MITF act)
C/C(CC(=O)Nc1ccc([N+](=O)[O-])cc1)=N\NC(=O)c1ccccc1O	esBAF inh 45 (no result: MITF act)
CCCCNC(=O)C1CCN(Cc2ccc(OCc3ccccc3)cc2)CC1	esBAF inh 50.7 (no result: Wnt act)
CCC(C(=O)NC1CCCC1)N(C(=O)Cn1nnc(-c2ccc(OC)c(OC)c2)n1)c1cccc(O)c1 (configuration not stated)	C2C12 statin 139
C[C@@H]1CCCCO[C@H](CN(C)S(=O)(=O)c2cn(C)cn2)[C@@H](C)CN([C@H](C)CO)C(=O)c2cc(NS(=O)(=O)c3ccccc3)ccc2O1	none (no result: GAA850 FXN act, C2C12 statin, Wnt act, MITF act)
C[C@@H]1CN([C@H](C)CO)C(=O)c2cc(NS(=O)(=O)c3ccc(Cl)cc3)ccc2O[C@@H]1CN(C)Cc1ccc(Cl)c(Cl)c1	none (no result: GAA850 FXN act, Wnt act, MITF act)
COc1ccc(CN(C)C[C@@H]2Oc3ccc(NC(=O)NC4CCCCC4)cc3CC(=O)N([C@H](C)CO)C[C@@H]2C)cc1	none (no result: GAA850 FXN act, Wnt act, MITF act)
CC1CCN(C(=O)CSc2nnc(CNC(=O)COc3ccc(Cl)cc3)o2)CC1	C2C12 statin 96 (no result: MITF act)
COC(=O)c1c(C)[nH]c(C(=O)CC#N)c1C	none
O=C(NCC1CCCCC1)[C@@H]1[C@@H](CO)[C@@H]2Cn3c(cccc3=O)[C@@H]2N1C(=O)CC1CC1	none (no result: GAA850 FXN act, Wnt act, MITF act)
C/C=C/c1ccc2c(c1)O[C@@H](CN(C)C(=O)CN(C)C)[C@H](C)CN([C@H](C)CO)S2(=O)=O	none (no result: GAA850 FXN act, Wnt act, MITF act)
CC(C)CC#Cc1ccc2c(c1)O[C@H](CN(C)C(=O)c1ccccc1F)[C@@H](C)CN([C@H](C)CO)S2(=O)=O	none (no result: GAA850 FXN act, Wnt act, MITF act)
CO[C@H]1CN(C)C(=O)c2cc(NC(=O)Nc3ccccc3F)ccc2OC[C@H](C)NC[C@@H]1C	none (no result: GAA850 FXN act, Wnt act, MITF act)
Cn1c(NC(=O)c2ccc(F)cc2)c(-c2cccs2)c(=O)c2ccccc21	none (no result: esBAF inh, C2C12 statin)
CCCN(C)C[C@H]1OCCCC[C@@H](C)Oc2ccc(NS(=O)(=O)c3ccccc3)cc2C(=O)N([C@@H](C)CO)C[C@H]1C	none (no result: GAA850 FXN act, Wnt act, MITF act)
Cc1nn(C)cc1/C=N/n1nnnc1N	C2C12 statin 107
COc1cccc2nc3cc(C)c(C)cc3nc12	Wnt act 33.9
Cc1ccc(-c2ccc3c(c2)O[C@H](CN(C)CC2CC2)[C@H](C)CN([C@H](C)CO)S3(=O)=O)cc1	none (no result: GAA850 FXN act, Wnt act, MITF act)
Cc1ccc(N2C(=O)[C@@H]3Cc4ccccc4CN3C2=O)cc1	esBAF inh 55
O=C(Nc1nc(-c2ccccn2)cs1)C12CC3CC(CC(O)(C3)C1)C2	Wnt act 40.0 (no result: esBAF inh, C2C12 statin)
CC1(C)C(=O)Nc2ccccc2N1C(=O)COC(=O)C12CC3CC(CC(O)(C3)C1)C2	C2C12 statin 89.2
COc1ccc2c(c1OC)C(=O)N(c1cccc(C)c1)C2	none (no result: Wnt act)
c1ccc(Cc2nnc(-c3ccccc3)o2)cc1	esBAF inh 49.4, Wnt act 56.2 (no result: C2C12 statin, MITF act)
Cc1ccc2nc(N/C(=N/S(=O)(=O)c3ccc(F)cc3)c3ccccc3)sc2c1	none (no result: esBAF inh, C2C12 statin)
